37 molecules from PubChem BioAssay (NCI) can be followed below.

The test has as its system MDA-MB-468 breast. The experiment in a line: NCI-60 one-dose screen, 48 h (100 = growth as untreated, 0 = no growth, -100 = all killed). To be noted: 10 µM unless noted.

The panel holds about 83,000 compounds, 20% with a hit somewhere; the sample as a whole holds those more often.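 Negative percent growth values reflect cell death: -40 means 40% of the cells present at the start died, and -100 means all died.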 Values without a mark were called inactive. The source made the active and inactive calls. The calls were made as follows: active = growth percent below 10; inactive = the rest.

As for `COc1ccccc1C(=O)NC(=S)Nc1ccc(-c2nc3ccccc3[nH]2)cc1`, the growth was 75.1%.

For `Nc1ncn([C@@H]2O[C@H](CO)[C@@H](O)[C@H]2O)c(=O)n1`, the growth is 33.2%.

Take `O=C(O)CNC(=O)C1(N2C(=O)c3ccccc3C2=O)CCCC1`: the growth was 98.1%.

As for `OCC(O)C(O)C(O)C(O)/C=N/O` (configuration not stated), the growth was 99.5%.

As for `OCCCc1ccccc1`, the growth was 104%.

For the molecule `O=S(=O)(NCCNc1cc(-c2cn(-c3ccccc3)nc2-c2cccc(O)c2)ccn1)c1ccc(Cl)cc1`, the growth is -24.6% (active).

For `CC(C)=CCc1cc(O)c(O)c2oc3cc(O)cc(O)c3c(=O)c12`, the growth was 123%.

In the case of `O=C(Nc1ccc(-c2nc(N3CCOCC3)c3cccn3n2)cc1)Nc1cccnc1`, the growth was -37.9% (active).

Take `Oc1ccccc1N=Cc1ccccc1`: the growth is 91%.

`Cc1[nH]n(C(=O)c2ccncc2)c(=O)c1N=Nc1ccc(F)c(Cl)c1`: the growth is 110%.

In the case of `Cc1cc(Br)c(C)cc1Br`, the growth is 92.2%.

With `CS(=O)(=O)c1ccc(-c2nc3cc(Cl)ccc3n2CC(=O)N/N=C/c2ccc(Cl)cc2)cc1`, the growth is 96.6%.

On to `O=C(O)c1cn(C2CC2)c2cc(N3CCN(C(=O)C[n+]4ccccc4)CC3)c(F)cc2c1=O`, for which the growth was 107%.

On to `CCOC(=O)c1c(NC(=O)c2ccc(C(C)(C)C)cc2)sc2cc(O)ccc12`, for which the growth was 87.9%.

Regarding `O=c1oc2ccc(F)cc2c(=O)n1-c1ccc(Cl)cc1F`, the growth is -1.59% (active).

In the case of `COc1cc(CNS(=O)(=O)c2ccc(C)cc2)ccc1OCc1cn(-c2ccc(F)cc2)nn1`, the growth was 62.3%.

With `N#Cc1ccc(S(=O)(=O)Nc2ccc(-c3cnc(N)[nH]3)cc2)cc1`, the growth was 97.7%.

In the case of `CCOC(=O)C1=C(C)N=C2Sc3ccccc3N2C1c1ccccc1` (configuration not stated), the growth was 74.8%.

For the molecule `CCN1C(=O)N(c2ccccc2)C2NC(=S)N(/N=C/C=C/c3ccccc3)C21` (configuration not stated), the growth was 5.41% (active).

For `Cc1ccc(Nn2c(SCC(=O)Nc3nc(-c4ccccc4)cs3)nc(C)c2C)cc1`, the growth was 17.7%.

Take `O=C1/C(=C\c2cccn2Cc2ccccc2)c2ccccc2N1c1c(Cl)cccc1Cl`: the growth was -77.5% (active).

On to `Cc1ccc(NCCN(C)CC(C)O)c2c(=O)c3ccccc3sc12` (configuration not stated), for which the growth is 13.5%.

Turning to `Cc1sc2nc(NCCN)[nH]c(=O)c2c1C`, the growth is 80%.

Consider `Cc1[nH]n(-c2ccccc2)c2nc3nncc3c(-c3ccc(Cl)cc3)c12`, for which the growth was 95.1%.

Take `CCN(CC)CC(=O)Nc1c(C)cccc1C`: the growth is 101%.

For the molecule `CCn1c(Sc2nnc(NC(=O)CCN3CCCC3)s2)nc2c1c(=O)n(C)c(=O)n2C`, the growth was 101%.

As to `COc1ccc(-c2ccc3c(c2)sc2nc(-c4ccc(F)cc4)cn23)cc1`, the growth is 66.7%.

Take `CSc1nc(N)c(CNC(C)c2ccccc2)c(=O)n1C` (configuration not stated): the growth is 97.4%.

Take `COc1ccc(C(c2cc(OC)c(OC)c(OC)c2)N2CCN(c3ccccc3)CC2)cc1` (configuration not stated): the growth is 77.2%.

For `Nc1nc(N)c2c(n1)NC1(C=C(O)c3ccccc31)C1=C(N2)c2ccccc2C1=O` (configuration not stated), the growth is 127%.

With `COc1ccc(Cl)cc1NC(=O)c1cc2c([nH]1)-c1nc(NC(=O)C(C)(C)C)sc1CC2`, the growth is 84.9%.

`CCOC(=O)c1c(/N=C2\SC(=O)/C(=C\C(=O)OC)N2NC)sc2c1CCN(C(=O)OCC)C2`: the growth was 100%.

`Oc1[nH]c2ccccc2c1Nn1c(N=N/C=c2/ccc3c(c2)C=NN=3)n[nH]c1=S`: the growth is 107%.

In the case of `COc1ccc(-c2c(-c3nc4ccc(N5CCOCC5)cc4[nH]3)[nH]c(C)c2C(C)=O)cc1`, the growth was 23.1%.

Take `C#C[C@]1(O)CC[C@H]2[C@@H]3CC=C4c5nc(Nc6ccccc6[N+](=O)[O-])sc5CC[C@]4(C)[C@H]3CC[C@@]21C`: the growth was 70.7%.

For `COc1ccc2c3ccnc(C(F)(F)F)c3n(CCCCN)c2c1`, the growth is 33.7%.

Turning to `O=C1c2cccc3cccc(c23)C(=O)N1CC#Cc1ccc2c3c(cccc13)C(=O)N(CCN1CCNCC1)C2=O`, the growth is 111%.
